Consider 98 compounds from PubChem BioAssay AID686978 (National Center for Advancing Translational Sciences (NCATS), 2013).

The whole screen tested about 420,000 compounds, of which about 64,000 (15%) were called active. Not shown: some 27% with an inconclusive outcome. Calls come from the whole dose curve; as a rule, active = well fitted inhibition curve with a large enough effect; inconclusive = small, poorly fitted or top-dose-only effect; inactive = flat fitted curve, though single readings scatter. Not all results are given here. A call without a number means that no potency is given here. Peptide text beside a SMILES is read from it.
Potency is the fitted concentration of half-maximal effect.

This test in a line: qHTS for Inhibitors of human tyrosyl-DNA phosphodiesterase 1 (TDP1): qHTS in cells in absence of CPT. Note: nearly all actives have a fitted effect of over 55% in size. Conditions: DT40 Tdp1-/- hTDP1 cells, no CPT, ATP luminescence, 48 h; activity change, negative = growth inhibition: at 46.2 µM (top of the series). An outline of the steps: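 Chicken DT40 Tdp1-/- cells stably complemented with human TDP1 were seeded at 400 cells/well with DMSO in place of 20 nM camptothecin. After compound pinning, cells grew at least 48 hr at 37 °C; viability read by CellTiter-Glo luminescence.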
Turning to `Cc1cc(=O)[nH]c(=S)[nH]1`, the Potency entry was “inactive”.

As for `Cc1ccc(NC(=S)NCc2ccccc2Cl)c(C)c1`, the Potency was 20.6 µM (active).

Turning to `Cc1cc(NC(=O)CSCc2ccccc2C)no1`, the Potency result was “inactive”.

As to `Cc1ccc(C(=O)CSc2nnc(Cn3nnc4ccccc43)n2C)cc1`, the Potency result was “inactive”.

Take `CC(C)Nc1nc(NCCOc2ccccc2Cl)c2sccc2n1`: the Potency was 20.6 µM (active).

In the case of `O=C(COC(=O)c1ccc(Cl)nc1)NCc1cccs1`, the Potency entry is “inactive”.

Regarding `CC(=O)N1CCN(S(=O)(=O)c2c(F)cc(F)c(Cl)c2F)CC1`, the Potency result was “inactive”.

For the compound `O=[N+]([O-])c1ccc(N2CCN(S(=O)(=O)c3ccccc3)CC2)cc1N1CCc2ccccc2C1`, the Potency result is “inactive”.

Regarding `Cc1cc(C)cc(NC(=O)N(C)Cc2ccccc2)c1`, the Potency result is “inactive”.

For the compound `O=c1cnnc(Nc2ccccc2)[nH]1`, the Potency entry is “inactive”.

For `CCOc1cc(N2CCOCC2)c(OCC)cc1NC(=O)c1ccc(C)s1`, the Potency is 2.06 µM (active).

`COc1ccccc1OCC(=O)Nc1c2c(nn1-c1ccc(F)cc1)CS(=O)(=O)C2`: the Potency entry was “inactive”.

Regarding `Cc1nc(Nc2ccccc2F)c2nnn(Cc3ccccc3Cl)c2n1`, the Potency entry is “inactive”.

For `CC[C@H](C)CCCCC(=O)N[C@@H](CCN)C(=O)N[C@H](C(=O)N[C@@H](CCN)C(=O)N[C@H]1CCNC(=O)[C@H]([C@@H](C)O)NC(=O)[C@H](CCN)NC(=O)[C@H](CCN)NC(=O)[C@H](CC(C)C)NC(=O)[C@@H](CC(C)C)NC(=O)[C@H](CCN)NC1=O)[C@@H](C)O` (HELM PEPTIDE1{[CC[C@H](C)CCCCC(=O)[*:2]].[Dab].T.[Dab].[Dab].[Dab].[dL].L.[Dab].[Dab].T}$PEPTIDE1,PEPTIDE1,5:R3-11:R2$$$V2.0), the Potency entry was “inactive”.

Take `Cc1ccnc(SCC(=O)Nc2cccc(S(=O)(=O)N3CCOCC3)c2)n1`: the Potency entry was “inactive”.

Consider `COc1ccc(S(=O)(=O)Nc2ccc(F)cc2)c(C)c1C`, for which the Potency result was “inactive”.

In the case of `CCOC(=O)CSc1nnc(-c2ccc([N+](=O)[O-])cc2)o1`, the Potency entry is “inactive”.

Regarding `Cc1cc(C)cc(NC(=O)NC2CCCCCCC2)c1`, the Potency entry was “inactive”.

Take `CC(=O)N(CC(O)CO)c1c(I)c(C(=O)NCC(O)CO)c(I)c(C(=O)NCC(O)CO)c1I` (stereo not drawn): the Potency entry was “inactive”.

Regarding `O=C(CCc1nc2ccccc2c(=O)[nH]1)OCC(=O)c1cccc(Cl)c1`, the Potency entry is “inactive”.

Take `Cc1cccc(-c2ncc(CN3CCC(CO)(CCCc4ccccc4)CC3)cn2)c1`: the Potency was 23.1 µM (active).

Consider `C[C@@H](NC(=O)c1nc[nH]c1C(=O)N1CCN(C(=O)OC(C)(C)C)CC1)c1ccccc1`, for which the Potency entry is “inactive”.

As for `COc1ccc(NC2CCCN(C(=O)c3ccccc3-c3ncc[nH]3)C2)cc1` (stereo not drawn), the Potency result is “inactive”.

Take `CC(=O)c1ccc(S(=O)(=O)N2CCC3(CC2)OCCO3)cc1`: the Potency result is “inactive”.

For the compound `C=CCn1c(-c2sc(-c3ccccc3)nc2C)n[nH]c1=S`, the Potency was 23.1 µM (active).

On to `CSc1cccc(NC(=S)N(C(C)C)C(C)c2ccccn2)c1` (stereo not drawn), for which the Potency was 8.2 µM (active).

For the compound `COc1ccc(C)cc1Nc1nc(-c2c(C)[nH]c3ccccc23)cs1`, the Potency entry was “inactive”.

In the case of `CCOc1ccc(N(Cc2ccccc2)C(=O)c2nc(SCC)ncc2Cl)cc1`, the Potency is 6.51 µM (active).

Turning to `COc1ccc(CN2CCN(Cc3cn(C)nc3-c3ccccc3)CC2CCO)c(C)c1C` (stereo not drawn), the Potency is 18.4 µM (active).

In the case of `CO/N=C(\C(=O)N[C@@H]1C(=O)N2C(C(=O)O)=CCS[C@H]12)c1csc(N)n1`, the Potency entry was “inactive”.

Regarding `COc1ccc(N(CC(=O)NCCc2ccc(Cl)cc2)S(=O)(=O)c2c(C)nn(C)c2C)cc1`, the Potency was 20.6 µM (active).

Regarding `O=C(NCCC1CCCCN1S(=O)(=O)c1cccs1)C(=O)Nc1ccc(F)cc1F` (stereo not drawn), the Potency is 2.59 µM (active).

Consider `O=C(NCCc1cccc(F)c1)C1CCCN(c2nc3ccccc3s2)C1` (stereo not drawn), for which the Potency was 23.1 µM (active).

Consider `Cc1occc1C(=O)NC1CCCN(Cc2ccc(CC(C)C)cc2)C1` (stereo not drawn), for which the Potency is 20.6 µM (active).

Regarding `O=C1c2cccnc2C(=O)N1Cc1cccs1`, the Potency entry was “inactive”.

For `COc1ccc(NC(=O)CCCNC(=O)Cn2cnc3sc4c(c3c2=O)CCCC4)cc1OC`, the Potency entry was “inactive”.

On to `CCOc1cc(CN2CCCC(CO)(Cc3ccc(F)cc3F)C2)ccc1OC` (stereo not drawn), for which the Potency result was “inactive”.

`COc1cc(OC)nc(N/N=C(\c2ccccc2)c2ccncc2)n1`: the Potency entry is “inactive”.

`COCC(C)NCc1cc(Br)ccc1OC` (stereo not drawn): the Potency entry was “inactive”.

On to `Fc1ccc(N2CCN(Cc3cnc(Oc4ccc(Br)cc4)s3)CC2)cc1`, for which the Potency result is “inactive”.

For the compound `CCOC(=O)C1=C(C)NC(C)=C(C(=O)OCC)C1C1=COCCO1`, the Potency entry was “inactive”.

For `CSCCC1NC2(C(=O)Nc3ccc(Cl)cc32)[C@@H]2C(=O)N(C3CCCC3)C(=O)[C@H]12` (stereo partly drawn), the Potency is 20.6 µM (active).

For `NS(=O)(=O)c1ccc(NC(=S)NNC(=O)c2cccs2)cc1`, the Potency result was “inactive”.

As to `CC(=O)Nc1ccc(S(=O)(=O)Oc2ccc(/C=N/N=C3/NC(=O)C(CC(=O)O)S3)cc2)cc1` (stereo not drawn), the Potency entry is “inactive”.

Regarding `Cc1cc(C)c(NC(=O)CN2CCOCCOCCOCCOCC2)c(C)c1`, the Potency entry was “inactive”.

As to `Cc1ccc2[nH]c(=O)c(COC(=O)c3ccccn3)cc2c1`, the Potency entry is “inactive”.

For `CCOc1ccc(CC(=O)NC2CCN(Cc3ccccc3)CC2)cc1`, the Potency result is “inactive”.

As to `Cc1ccc(NC(=O)C(C)OC(=O)C2CC3CCCC(C2)C3=O)cc1S(=O)(=O)N1CCOCC1` (stereo not drawn), the Potency result was “inactive”.

As for `O=c1[nH][nH]c(C(F)(F)F)c1C=NCc1ccccc1Cl`, the Potency entry was “inactive”.

For the compound `CCOC(=O)c1c(SCC(=O)Nc2cccc(C)c2C)nc(=O)[nH]c1C`, the Potency result is “inactive”.

As for `COC(=O)c1c(C)oc2ccc(N(C(=O)Oc3ccccc3)S(=O)(=O)c3ccccc3)cc12`, the Potency was 11.6 µM (active).

Take `CN(C)c1cccc2ccccc12`: the Potency entry was “inactive”.

Take `CCNS(=O)(=O)c1cc(-c2nnc(Nc3cccc(C(F)(F)F)c3)c3ccccc23)ccc1C`: the Potency was 5.8 µM (active).

As to `O=C(CN1C(=O)NC2(CCCCC2)C1=O)N1CCN(C(=O)c2cccs2)CC1`, the Potency result was “inactive”.

As to `N#Cc1ccc(C(c2ccc(C#N)cc2)n2cncn2)cc1`, the Potency entry was “inactive”.

In the case of `Cc1nc(-c2ccccc2)sc1-c1nnc(C2CC2)o1`, the Potency entry is “inactive”.

On to `CCCn1c(=O)c2[nH]c(C3CCCC3)nc2n(CCC)c1=O`, for which the Potency entry was “inactive”.

Consider `CCOC(=O)c1sc2nc(C)nc(SCC(N)=O)c2c1C`, for which the Potency result is “inactive”.

As to `Cc1ccc(N(CC(=O)NC2CCCCC2)C(=O)CCCC(=O)Nc2ccccn2)c(C)c1`, the Potency entry is “inactive”.

As for `C/C=C/C1=C(C(=O)O)N2C(=O)[C@@H](NC(=O)[C@H](N)c3ccc(O)cc3)[C@H]2SC1`, the Potency result was “inactive”.

On to `CC(C)C(=O)N1CCN(CCN=CC2=C(O)CC(c3ccco3)CC2=O)CC1` (stereo not drawn), for which the Potency result was “inactive”.

As to `O=C(O)CSCNC(=O)CC12CC3CC(CC(C3)C1)C2`, the Potency entry was “inactive”.

As to `CC1CCN(C(=O)COC(=O)CCC(=O)c2cccs2)CC1`, the Potency result was “inactive”.

Take `O=C(NCCCN1CCN(C2CCCCC2)CC1)Nc1ccccc1C(F)(F)F`: the Potency entry is “inactive”.

With `COc1ccc(-c2nnc(SC(C)C#N)o2)cc1` (stereo not drawn), the Potency entry is “inactive”.

Consider `Cc1cc(NC(=O)Nc2ccccc2)n(-c2ccccc2)n1`, for which the Potency result was “inactive”.

Take `CCN(CC)c1ccc(/C=N/Nc2nc(C)cc(C)n2)c(O)c1`: the Potency was 3.26 µM (active).

Regarding `O=C1C=CC(=O)N1c1ccc(N2CCCCC2)cc1`, the Potency is 1.16 µM (active).

Regarding `Cc1ccc(Oc2nc3ccccc3n3c(C)nnc23)cc1`, the Potency result is “inactive”.

In the case of `O=C(CN1C(=O)CCS(=O)(=O)c2ccccc21)NCc1ccc(F)cc1`, the Potency entry is “inactive”.

For `Cc1cc2c(cc1C)N(C(=O)CN1C(=O)c3ccccc3C1=O)C(C)(C)c1ssc(=S)c1-2`, the Potency is 25.9 µM (active).

Consider `COc1ccc(-c2nc(CN3CCC(C(=O)NCc4ccccc4)CC3)c(C)o2)cc1OC`, for which the Potency result was “inactive”.

On to `CCOC(=O)N1CCN(S(=O)(=O)c2ccc(C(=O)Nc3ccc(F)cc3F)cc2)CC1`, for which the Potency is 1.64 µM (active).

Consider `CC(CN1CCOCC1)c1ccccc1` (stereo not drawn), for which the Potency entry is “inactive”.

`COC(=O)CSc1nnc(-c2cccnc2)o1`: the Potency entry is “inactive”.

For the compound `Cc1ccc(Cn2c(C)c(C(=O)NCc3ccccc3C(F)(F)F)sc2=O)cc1`, the Potency entry is “inactive”.

For the compound `CCn1c(CNC(=O)c2ccc(OC)c(OC)c2)nnc1SCC(=O)Nc1ccccc1`, the Potency result was “inactive”.

On to `O=C(Nc1cccc2c1N(C(=O)c1ccco1)CCC2)c1ccco1`, for which the Potency result is “inactive”.

Take `CCc1nc2c(OCc3ccc(Cl)cc3Cl)cccn2c1N(C)C(=O)C(C)C`: the Potency was 8.2 µM (active).

With `CCOc1ccc2nc(N3CCCC(C(=O)Nc4cc(C)ccc4C)C3)sc2c1` (stereo not drawn), the Potency is 18.4 µM (active).

Take `Cc1ccc(CNCc2ccc3c(c2)OCO3)c(C)c1`: the Potency entry was “inactive”.

For `Cc1cccc(NC(=O)CN2CCN(CC(=O)NCC3(N4CCCCC4)CCCCC3)CC2)c1C`, the Potency result was “inactive”.

Regarding `CS(=O)(=O)Nc1cccc(C2=NN(S(=O)(=O)c3ccccc3)C(c3cccs3)C2)c1` (stereo not drawn), the Potency result is “inactive”.

`CCOc1ccccc1NC(=O)CCc1nnc2ccc(NCc3ccco3)nn12`: the Potency result is “inactive”.

On to `CCCS(=O)(=O)NC(=O)C1(C)CCCN(C(=O)c2cccs2)C1` (stereo not drawn), for which the Potency result is “inactive”.

`COC(=O)Cc1nc2ccccc2[nH]1`: the Potency result is “inactive”.

Turning to `O=C1CC2(CC(c3ccc(Cl)cc3)=NO2)C(=O)N1c1ccccc1` (stereo not drawn), the Potency entry was “inactive”.

On to `CCn1cc(C(=O)N2CCN(Cc3ccc4c(c3)OCO4)CC2)c2cc(OC)c(OC)cc2c1=O`, for which the Potency result is “inactive”.

`COc1ccc(NC(=O)C2C3CCC(O3)C2C(=O)O)cc1OC` (stereo not drawn): the Potency result is “inactive”.

Turning to `CN(CC(=O)Nc1ccccc1[N+](=O)[O-])Cc1ccc(Br)cc1`, the Potency entry is “inactive”.

Take `COc1ccc(-c2noc(CNC(=O)C(C)Oc3ccccc3)n2)cc1` (stereo not drawn): the Potency result is “inactive”.

For `O=c1[nH][nH]c(=O)c2cc(N3CCCC3)ccc12`, the Potency entry was “inactive”.

As for `O=C(NCCCN1CCCC1=O)C(=O)NCC1OCCN1S(=O)(=O)c1ccc(Br)cc1` (stereo not drawn), the Potency was 0.411 µM (active).

As to `C/C(Cn1nnc2ccccc21)=N\OC(=O)c1cc(F)c(F)cc1Cl`, the Potency result is “inactive”.

With `CN(Cc1ccco1)c1cc(-c2ccccc2C(F)(F)F)ncn1`, the Potency entry is “inactive”.

In the case of `CC(C)(c1ccccc1)c1ccc(OCCN)cc1`, the Potency is 11.6 µM (active).

On to `O=C(O)CCCC(=O)N1N=C(c2ccco2)CC1c1ccco1` (stereo not drawn), for which the Potency entry is “inactive”.

Turning to `CC(C)(C)NC(=O)CN(C(=O)c1ccc(Cl)nc1)c1cccc2ccccc12`, the Potency entry was “inactive”.
